Results published in the supplement of paper PMC10849652.
Targets with a hit are over-represented here; the source holds about 7,900 in all. About 0.6% of all pairs of compound and target were hits. Unmarked numbers belong to inactive results.

Key:
Assay in all cases: log2 fold change, soluble protein after heating vs DMSO (PISA); higher = thermal stabilisation; K562 cells, 10 uM, 30 min; active = over 0.2 and 3.5 SD of the protein, either way, in both replicates (recomputed)
[1] = compound: COC1=CC=C(C=C1)CN2C=CC3=C2C=C(C=C3)C(=O)NO
Procedure, shortened: (§1)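 Thermal stability values are relative to control samples and come from duplicates. They are expressed as log2 fold changes. For measurement, K562 cells (2×10^6 cells/mL) received 10 μM compound for 30 min, and aliquots were heated for 3 min over 48°C-58°C, pooled, and extracted at 4°C in PBS with 0.5% NP-40. Soluble protein, the supernatant after 21,000xg for 90 min, was quantified by TMTpro 16plex LC-MS/MS with equalised channel sums.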

[2] = compound: CON(C)C(=O)N1N=C(c2cc(F)ccc2F)S[C@@]1(CCCN)c1ccccc1 [filanesib]
Procedure, shortened: as §1

[3] = compound: CO[C@H]1C[C@@H]2CC[C@@H](C)[C@@](O)(O2)C(=O)C(=O)N2CCCC[C@H]2C(=O)O[C@H]([C@H](C)C[C@@H]2CC[C@H](n3cnnn3)[C@H](OC)C2)CC(=O)[C@H](C)/C=C(\C)[C@@H](O)[C@@H](OC)C(=O)[C@H](C)C[C@H](C)/C=C/C=C/C=C/1C [zotarolimus]
Procedure, shortened: as §1

[4] = compound: COc1cc(C(=O)O)ccc1NC(=O)[C@@H]1N[C@@H](CC(C)(C)C)[C@](C#N)(c2ccc(Cl)cc2F)[C@H]1c1cccc(Cl)c1F [idasanutlin]
Procedure, shortened: as §1

[5] = compound: COc1cc(Nc2ncc3c(n2)-c2ccc(Cl)cc2C(c2c(F)cccc2OC)=NC3)ccc1C(=O)O [alisertib]
Procedure, shortened: as §1

[6] = compound: COc1cc2nc(-c3cc(F)ccc3O)nc(N[C@@H]3CNC[C@H]3C(C)(C)O)c2cc1OC
Procedure, shortened: as §1

[7] = compound: COc1cc2ncnc(Nc3ccc(F)c(Cl)c3)c2cc1OCCCN1CCOCC1 [gefitinib]
Procedure, shortened: as §1

[8] = compound: COc1cccc2cc(-c3nc([C@H]4CC[C@H](C(=O)O)CC4)n4ncnc(N)c34)[nH]c12
Procedure, shortened: as §1

[9] = compound: CS(=O)(=O)CCNCc1ccc(-c2ccc3ncnc(Nc4ccc(OCc5cccc(F)c5)c(Cl)c4)c3c2)o1 [lapatinib]
Procedure, shortened: as §1

[10] = compound: CS(=O)(=O)N1CCN(Cc2cc3nc(-c4cccc5[nH]ncc45)nc(N4CCOCC4)c3s2)CC1 [pictilisib]
Procedure, shortened: as §1

[11] = compound: CS(=O)(=O)c1ccc(-c2cnc(N)c(C(=O)Nc3ccccc3)n2)cc1
Procedure, shortened: as §1

[12] = compound: C[C@@H](Oc1cc(-c2cnn(C3CCNCC3)c2)cnc1N)c1c(Cl)ccc(F)c1Cl [crizotinib]
Procedure, shortened: as §1

[13] = compound: C[C@@H]1COCCN1C2=NC(=NC(=C2)C3(CC3)S(=O)(=O)C)C4=C5C=CNC5=CC=C4
Procedure, shortened: as §1

[14] = compound: C[C@H](C1=CC=C(C=C1)C(=O)NC2=C3C=CNC3=NC=C2)N
Procedure, shortened: as §1

[15] = compound: Cc1cc(Nc2cc(CN3CCOCC3)c3nc(C)c(Cc4ccc(Cl)cc4F)n3n2)n[nH]1 [gandotinib]
Procedure, shortened: as §1

[16] = compound: Cc1cc(Nc2cc(N3CCN(C)CC3)nc(Sc3ccc(NC(=O)C4CC4)cc3)n2)n[nH]1 [tozasertib]
Procedure, shortened: as §1

[17] = compound: Cc1ccc(-n2nc(C(C)(C)C)cc2NC(=O)Nc2ccc(OCCN3CCOCC3)c3ccccc23)cc1 [doramapimod]
Procedure, shortened: as §1

[18] = compound: Cc1ccc(C(=O)N(CCCN)[C@@H](c2nc3cc(Cl)ccc3c(=O)n2Cc2ccccc2)C(C)C)cc1 [ispinesib]
Procedure, shortened: as §1

[19] = compound: C[C@H](Nc1ncnc2nc[nH]c12)c1cc2cccc(Cl)c2c(=O)n1-c1ccccc1 [duvelisib]
Procedure, shortened: as §1

[20] = compound: Cc1cc(SCc2sc(-c3ccc(C(F)(F)F)cc3)nc2C)ccc1OCC(=O)O
Procedure, shortened: as §1

UniProt Q70CQ2, sequence (Q70CQ2 whole entry, looked up): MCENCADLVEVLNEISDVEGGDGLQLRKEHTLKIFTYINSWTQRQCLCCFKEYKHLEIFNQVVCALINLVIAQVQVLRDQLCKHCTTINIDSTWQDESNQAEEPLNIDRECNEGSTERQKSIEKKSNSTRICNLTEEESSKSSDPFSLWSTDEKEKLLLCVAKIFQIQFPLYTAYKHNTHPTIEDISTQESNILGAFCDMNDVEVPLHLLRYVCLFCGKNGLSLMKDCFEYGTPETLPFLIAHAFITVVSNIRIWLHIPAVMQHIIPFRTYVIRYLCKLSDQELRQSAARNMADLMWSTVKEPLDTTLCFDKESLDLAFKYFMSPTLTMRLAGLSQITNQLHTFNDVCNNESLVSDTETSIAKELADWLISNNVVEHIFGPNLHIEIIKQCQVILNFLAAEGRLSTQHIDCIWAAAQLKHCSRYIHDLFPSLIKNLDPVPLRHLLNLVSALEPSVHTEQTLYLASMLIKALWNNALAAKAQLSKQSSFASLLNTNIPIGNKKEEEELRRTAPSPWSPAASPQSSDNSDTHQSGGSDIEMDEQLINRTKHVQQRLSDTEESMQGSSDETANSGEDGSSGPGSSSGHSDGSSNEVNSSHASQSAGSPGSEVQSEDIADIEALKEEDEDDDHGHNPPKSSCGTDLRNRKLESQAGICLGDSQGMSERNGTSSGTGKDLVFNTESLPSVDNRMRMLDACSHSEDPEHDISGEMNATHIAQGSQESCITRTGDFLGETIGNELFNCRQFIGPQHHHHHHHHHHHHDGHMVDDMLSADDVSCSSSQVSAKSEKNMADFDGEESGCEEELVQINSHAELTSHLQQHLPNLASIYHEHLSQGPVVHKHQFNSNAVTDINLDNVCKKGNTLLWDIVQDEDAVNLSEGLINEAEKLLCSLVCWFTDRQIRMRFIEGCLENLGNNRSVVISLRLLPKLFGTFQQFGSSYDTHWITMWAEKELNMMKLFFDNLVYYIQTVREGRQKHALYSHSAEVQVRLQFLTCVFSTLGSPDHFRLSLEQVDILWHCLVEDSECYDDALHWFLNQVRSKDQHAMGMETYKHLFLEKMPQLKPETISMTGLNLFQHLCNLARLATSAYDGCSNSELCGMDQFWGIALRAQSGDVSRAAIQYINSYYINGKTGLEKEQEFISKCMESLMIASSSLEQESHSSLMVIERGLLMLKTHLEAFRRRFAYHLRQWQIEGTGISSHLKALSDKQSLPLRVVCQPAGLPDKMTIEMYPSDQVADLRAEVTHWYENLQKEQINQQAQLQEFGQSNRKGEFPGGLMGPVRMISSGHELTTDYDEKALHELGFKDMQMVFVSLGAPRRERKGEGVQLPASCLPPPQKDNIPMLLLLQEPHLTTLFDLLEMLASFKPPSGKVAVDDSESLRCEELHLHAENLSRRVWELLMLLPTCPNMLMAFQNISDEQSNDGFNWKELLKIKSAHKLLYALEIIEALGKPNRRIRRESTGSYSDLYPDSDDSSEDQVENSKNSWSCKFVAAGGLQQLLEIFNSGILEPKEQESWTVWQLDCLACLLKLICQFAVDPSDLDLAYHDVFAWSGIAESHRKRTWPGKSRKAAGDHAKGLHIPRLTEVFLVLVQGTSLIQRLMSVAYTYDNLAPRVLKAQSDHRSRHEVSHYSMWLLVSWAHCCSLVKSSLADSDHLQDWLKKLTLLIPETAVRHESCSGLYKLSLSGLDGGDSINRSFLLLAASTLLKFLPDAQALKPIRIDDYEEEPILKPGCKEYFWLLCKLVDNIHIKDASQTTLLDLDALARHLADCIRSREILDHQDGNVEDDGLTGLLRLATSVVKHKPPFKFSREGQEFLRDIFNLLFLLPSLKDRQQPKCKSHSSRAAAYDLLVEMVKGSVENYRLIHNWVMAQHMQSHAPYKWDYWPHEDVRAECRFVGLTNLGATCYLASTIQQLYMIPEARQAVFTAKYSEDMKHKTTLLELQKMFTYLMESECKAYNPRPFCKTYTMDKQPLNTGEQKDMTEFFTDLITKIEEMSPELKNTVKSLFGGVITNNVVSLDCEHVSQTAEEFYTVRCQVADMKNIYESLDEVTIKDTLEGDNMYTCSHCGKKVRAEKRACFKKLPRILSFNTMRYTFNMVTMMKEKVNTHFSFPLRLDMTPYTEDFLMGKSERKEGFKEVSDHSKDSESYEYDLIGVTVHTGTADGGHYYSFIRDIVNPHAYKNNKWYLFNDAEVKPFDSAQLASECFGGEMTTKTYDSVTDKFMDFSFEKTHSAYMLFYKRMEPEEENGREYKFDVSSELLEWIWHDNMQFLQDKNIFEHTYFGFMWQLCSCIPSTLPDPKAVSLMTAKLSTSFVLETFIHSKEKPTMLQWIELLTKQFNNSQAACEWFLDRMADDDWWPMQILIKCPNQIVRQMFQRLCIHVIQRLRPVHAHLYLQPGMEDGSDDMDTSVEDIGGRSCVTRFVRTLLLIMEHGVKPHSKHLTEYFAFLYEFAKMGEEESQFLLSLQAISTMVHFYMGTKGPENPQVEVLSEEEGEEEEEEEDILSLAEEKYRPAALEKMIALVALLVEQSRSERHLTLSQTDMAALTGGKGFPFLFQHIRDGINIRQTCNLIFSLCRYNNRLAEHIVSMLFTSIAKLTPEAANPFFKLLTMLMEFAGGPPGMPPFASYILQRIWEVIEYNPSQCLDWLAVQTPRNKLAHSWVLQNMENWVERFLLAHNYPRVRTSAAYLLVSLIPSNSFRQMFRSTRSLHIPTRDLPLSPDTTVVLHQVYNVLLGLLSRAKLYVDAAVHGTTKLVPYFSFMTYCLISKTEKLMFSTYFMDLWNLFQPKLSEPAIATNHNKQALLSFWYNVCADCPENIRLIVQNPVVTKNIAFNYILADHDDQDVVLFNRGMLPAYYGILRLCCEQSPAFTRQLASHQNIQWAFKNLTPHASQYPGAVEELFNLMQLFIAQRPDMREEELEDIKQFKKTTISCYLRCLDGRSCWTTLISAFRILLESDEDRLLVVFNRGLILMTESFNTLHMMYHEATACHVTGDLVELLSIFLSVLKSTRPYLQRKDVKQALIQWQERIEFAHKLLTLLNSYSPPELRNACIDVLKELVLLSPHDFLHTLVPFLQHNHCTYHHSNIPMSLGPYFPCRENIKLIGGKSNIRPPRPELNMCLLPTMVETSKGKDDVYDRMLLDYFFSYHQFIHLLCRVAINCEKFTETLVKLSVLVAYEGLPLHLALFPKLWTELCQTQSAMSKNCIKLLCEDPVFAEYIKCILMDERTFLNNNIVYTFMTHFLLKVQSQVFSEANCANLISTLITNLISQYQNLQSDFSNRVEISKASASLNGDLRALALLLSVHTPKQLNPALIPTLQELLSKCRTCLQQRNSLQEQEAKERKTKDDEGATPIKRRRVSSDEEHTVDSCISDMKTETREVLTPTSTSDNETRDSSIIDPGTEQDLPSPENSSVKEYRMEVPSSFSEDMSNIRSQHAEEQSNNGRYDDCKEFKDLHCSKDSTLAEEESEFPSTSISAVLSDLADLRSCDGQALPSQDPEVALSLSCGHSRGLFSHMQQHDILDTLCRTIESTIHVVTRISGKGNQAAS
UniProt Q9NQ34, sequence (Q9NQ34 whole entry, looked up): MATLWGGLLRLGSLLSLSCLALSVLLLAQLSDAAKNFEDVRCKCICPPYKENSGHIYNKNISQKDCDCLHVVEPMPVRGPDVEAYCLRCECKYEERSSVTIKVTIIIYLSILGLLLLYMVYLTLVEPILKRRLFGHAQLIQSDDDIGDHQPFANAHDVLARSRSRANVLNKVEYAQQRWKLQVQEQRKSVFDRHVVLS
UniProt Q6ZVM7, sequence (Q6ZVM7 whole entry, looked up): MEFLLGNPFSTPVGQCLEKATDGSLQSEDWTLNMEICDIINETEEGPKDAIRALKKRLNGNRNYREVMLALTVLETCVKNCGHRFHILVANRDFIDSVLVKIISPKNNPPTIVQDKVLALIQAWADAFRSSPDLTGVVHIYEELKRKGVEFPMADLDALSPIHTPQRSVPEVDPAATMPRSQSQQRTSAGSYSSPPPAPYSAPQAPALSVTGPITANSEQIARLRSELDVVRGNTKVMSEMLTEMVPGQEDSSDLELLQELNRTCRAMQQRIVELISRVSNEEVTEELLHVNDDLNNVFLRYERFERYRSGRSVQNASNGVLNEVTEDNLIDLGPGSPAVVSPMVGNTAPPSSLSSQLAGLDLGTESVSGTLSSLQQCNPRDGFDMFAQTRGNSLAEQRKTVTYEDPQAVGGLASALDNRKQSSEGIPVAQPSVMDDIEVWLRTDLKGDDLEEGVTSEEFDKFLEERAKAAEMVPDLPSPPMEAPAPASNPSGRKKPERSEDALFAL
UniProt A6NIH7, sequence (A6NIH7 whole entry, looked up): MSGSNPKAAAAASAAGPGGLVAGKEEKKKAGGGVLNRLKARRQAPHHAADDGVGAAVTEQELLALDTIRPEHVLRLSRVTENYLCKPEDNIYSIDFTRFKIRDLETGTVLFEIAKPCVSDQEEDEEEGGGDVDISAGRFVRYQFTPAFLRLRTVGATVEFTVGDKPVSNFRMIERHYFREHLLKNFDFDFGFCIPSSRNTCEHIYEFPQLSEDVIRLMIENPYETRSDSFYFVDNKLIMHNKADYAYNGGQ
UniProt Q6NXR4, sequence (Q6NXR4 whole entry, looked up): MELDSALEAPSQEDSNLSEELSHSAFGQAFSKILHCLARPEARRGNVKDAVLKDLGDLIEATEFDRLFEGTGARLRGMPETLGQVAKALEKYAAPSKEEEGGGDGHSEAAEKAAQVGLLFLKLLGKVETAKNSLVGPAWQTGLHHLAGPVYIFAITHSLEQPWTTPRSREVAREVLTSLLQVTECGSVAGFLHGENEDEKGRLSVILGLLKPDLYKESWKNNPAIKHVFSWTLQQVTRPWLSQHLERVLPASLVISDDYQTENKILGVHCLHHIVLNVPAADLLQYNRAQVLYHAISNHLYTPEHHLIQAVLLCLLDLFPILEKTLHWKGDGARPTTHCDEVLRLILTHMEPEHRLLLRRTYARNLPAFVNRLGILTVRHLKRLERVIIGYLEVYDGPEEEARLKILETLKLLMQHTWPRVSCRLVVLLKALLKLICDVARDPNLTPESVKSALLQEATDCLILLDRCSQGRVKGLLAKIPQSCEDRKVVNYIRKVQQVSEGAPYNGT

Row | Target | log2 fold change [1] | log2 fold change [2] | log2 fold change [3] | log2 fold change [4] | log2 fold change [5] | log2 fold change [6] | log2 fold change [7] | log2 fold change [8] | log2 fold change [9] | log2 fold change [10] | log2 fold change [11] | log2 fold change [12] | log2 fold change [13] | log2 fold change [14] | log2 fold change [15] | log2 fold change [16] | log2 fold change [17] | log2 fold change [18] | log2 fold change [19] | log2 fold change [20]
1 | TMEM9B (UniProt Q9NQ34) | 0.001 | -0.039 | 0.014 | 0.036 | -0.032 | 0.011 | -0.047 | -0.068 | -0.118 | 0.07 | -0.035 | -0.011 | 0.105 | 0.061 | -0.116 | -0.03 | 0.023 | -0.211 | – | –
2 | UNC119B (UniProt A6NIH7) | -0.232 | 0.059 | 0.074 | -0.034 | -0.185 | 0.069 | 0.116 | -0.002 | 0.06 | 0.092 | 0.026 | -0.08 | – | 0.039 | 0.034 | -0.019 | 0.263 | 0.527 (active) | 0.178 | -0.064
3 | TSC2 (UniProt P49815) | 0.361 | 0.198 | -0.181 | 0.017 | 0.195 | -0.039 | – | 0.139 | 0.135 | 0.076 | -0.09 | 0.065 | -0.139 | 0.218 | -0.091 | -0.172 | 0.09 | 0.012 | – | –
4 | UBE3B (UniProt Q7Z3V4) | 0.03 | 0.058 | 0.086 | 0.065 | – | 0.247 | -0.037 | – | 0.212 | – | 0.106 | -0.133 | 0.254 | -0.108 | – | -0.109 | -0.055 | 0.178 | 0.141 | 0.021
5 | TMEM179B (UniProt Q7Z7N9) | -0.019 | -0.162 | -0.205 | 0.088 | -0.007 | -0.03 | 0.039 | 0.175 | 0.032 | 0.036 | -0.005 | -0.167 | 0.101 | -0.165 | -0.138 | 0.032 | 0.071 | -0.099 | – | –
6 | UBXN10 (UniProt Q96LJ8) | 0.059 | 0.038 | -0.049 | – | 0.016 | -0.071 | -0.079 | -0.11 | 0.097 | -0.008 | -0.03 | -0.121 | -0.091 | -0.09 | 0.161 | -0.122 | -0.014 | -0.124 | -0.017 | -0.008
7 | UBE2S (UniProt Q16763) | 0.003 | 0.01 | 0.045 | -0.05 | 0.015 | 0.053 | -0.009 | 0.001 | -0.035 | 0.058 | 0.014 | 0.079 | 0.003 | -0.067 | -0.015 | 0.025 | 0.024 | 0.1 | 0.042 | 0.002
8 | TTC4 (UniProt O95801) | 0.087 | 0.004 | 0.016 | -0.003 | 0.029 | 0.054 | 0.032 | -0.072 | -0.003 | -0.016 | 0.046 | -0.001 | 0.017 | 0.029 | -0.025 | 0.061 | -0.028 | 0.108 | 0.032 | 0.134
9 | TMEM184C (UniProt Q9NVA4) | -0.006 | 0.162 | -0.11 | -0.112 | 0.059 | – | -0.043 | 0.077 | – | 0.162 | 0.117 | -0.267 | 0.019 | -0.049 | -0.038 | 0.046 | 0.019 | -0.365 (active) | -0.046 | 0.036
10 | TTI2 (UniProt Q6NXR4) | 0.012 | 0.06 | -0.008 | -0.04 | 0.028 | -0.034 | -0.081 | -0.025 | 0.033 | – | -0.066 | -0.155 | 0.028 | 0.121 | – | 0.004 | 0.013 | -0.204 | -0.067 | 0.142
11 | WASHC5 (UniProt Q12768) | -0.059 | -0.017 | 0.043 | 0.034 | -0.088 | 0.083 | 0.044 | -0.021 | -0.024 | -0.05 | -0.023 | -0.133 | -0.068 | 0.053 | -0.002 | -0.02 | 0.073 | -0.093 | -0.034 | 0.032
12 | UFD1 isoform 1 (UniProt Q92890) | 0.225 (active) | -0.033 | -0.028 | -0.043 | -0.023 | -0.052 | -0.001 | 0.033 | 0.018 | -0.037 | -0.029 | 0.004 | -0.032 | -0.022 | -0.099 | -0.027 | 0.007 | 0.036 | 0.043 | -0.04
13 | TOM1L2 (UniProt Q6ZVM7) | -0.04 | 0.029 | -0.036 | -0.002 | – | – | 0.028 | – | – | – | 0.03 | 0.101 | 0.118 | 0.087 | – | – | 0.02 | – | 0.099 | 0.035
14 | USP34 (UniProt Q70CQ2) | 0.021 | 0.011 | -0.03 | -0.239 | 0.021 | 0 | -0.024 | -0.073 | 0.011 | 0.135 | -0.049 | -0.142 | 0.046 | 0.051 | -0.131 | 0.061 | -0.006 | -0.007 | 0.078 | 0.118
15 | UBAP1 isoform 4 (UniProt Q9NZ09) | -0.018 | 0.078 | 0.045 | -0.014 | -0.034 | -0.017 | 0.088 | -0.018 | 0.23 | -0.005 | -0.003 | -0.008 | 0.07 | 0.023 | 0.009 | 0.399 | 0.044 | -0.046 | 0.052 | 0.082
16 | TTI1 (UniProt O43156) | -0.031 | 0.081 | 0.091 | -0.097 | -0.112 | 0.02 | -0.057 | -0.019 | -0.008 | 0.049 | 0.075 | -0.143 | 0.003 | 0.059 | -0.119 | 0.041 | 0.059 | -0.204 | -0.03 | 0.033
17 | WDR46 (UniProt O15213) | -0.129 | 0.425 | 0.075 | 0.156 | -0.162 | 0.037 | -0.036 | -0.018 | -0.006 | -0.052 | -0.05 | 0.008 | -0.731 | 0.445 | 0.27 | 0.068 | 0.142 | -0.081 | -0.199 | 0.032
